# In PubChem BioAssay:
# The source made the active and inactive calls.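 Rule for the calls, unless noted: active = visual image review flags a hit and inhibition of aggregation exceeds 20%; inconclusive = visual hit but inhibition at or below 20%; inactive = no hit on visual image review.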
# Assays:
# [1] = inhibitors of TNFa-induced NFkB p65 translocation, primary screen, imaging, HUVEC, MLSMR starter and 10KST1 sets (AID 438;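 active = inhibition above 20% together with a positive visual image hit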;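 note: compound added about 3h40 before a 20 min TNFalpha stimulation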;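 for inhibition: signal is the nuclear over cytoplasmic p65 intensity ratio per well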); conditions: HUVEC TNFa-induced p65 nuclear translocation; cell count: measured here: nuclei count (cytotoxicity indicator), at 2.08 µM; inhibition: at 2 µM, stronger effect = higher value, 0% TNFa-plus-vehicle, 100% no-TNFa wells
# [2] = reduction of polyQ htt aggregates in cells – imaging, exon1htt(103Q)mCFP cells, high-content imaging, primary screen (AID 483); conditions: exon1htt(103Q)mCFP cell line, aggregate imaging, at 2 µM; inhibition of aggregation: stronger effect = higher value; nuclei count: measured here: cell count, toxicity;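 note: compound exposure lasted 3 days before fixation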;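 for nuclei count: percent of the per-plate median nuclei count of sample wells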
# [3] = endothelial E-selectin expression blockers – imaging, HUVEC, immunofluorescence, MLSMR starter and 10KST1 sets, primary screen (AID 487;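 active = visually confirmed hit in the image check and inhibition above 20%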;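 for inhibition: signal is fraction of cell area covered by stained E-selectin grains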;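 for nuclei count: 100% = median nuclei count of all wells on the same plate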); conditions: HUVEC TNFalpha-induced E-selectin immunofluorescence imaging, at 2 µM; inhibition: stronger effect = higher value; nuclei count: measured here: cell number, toxicity
# [4] = target: Voltage-gated potassium channel subunit beta-2 (Rattus norvegicus) (UniProt P62483); assay: inhibitors of rat Kvbeta2 reductase activity – biochemical, NADPH fluorescence, primary screen (AID 622;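 active = fluorescence slope higher than the sample average by over 3 SD, cut at about -0.22 in these data, passing the limit was not always enough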;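 note: slope of raw intensity against log time taken from 70 to 1610 s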); conditions: recombinant KvBeta, 4-cyanobenzaldehyde reduction, at 10 µM, stronger effect = higher value
# [5] = target: Voltage-gated potassium channel subunit beta-2 (Rattus norvegicus) (UniProt P62483); assay: enhancers of rat Kvbeta2 NADPH turnover – biochemical, NADPH fluorescence, primary screen (AID 623;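 active = NADPH fluorescence slope more negative than the mean of all samples by about 3 SD, 99.7% confidence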;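 note: fluorescence intensity change per second fitted from 20 to 320 s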); conditions: Recombinant KvBeta, NADPH fluorescence decrease slope, 10 min; at 10 µM; stronger effect = lower value
# [6] = target: Alpha-2C adrenergic receptor (Homo sapiens) (UniProt P18825); assay: compounds altering alpha2C-coupled GIRK flux – cell-based, HEK293 alpha2C/GIRK1/2, thallium flux, primary screen (AID 624;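 active = fluorescence slope after compound addition differing from the mean of all screened samples at 99.7% confidence, in either direction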;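 note: slope of fluorescence ratio to pre-addition baseline per second over 15 to 24 s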); conditions: thallium flux BTC fluorescence, at 10 µM, actives lie on both sides
# [7] = blockers of RIG-like receptor reporter activation – cell-based, Sendai virus stimulus, luciferase, 10K MLSCN set, TLR/RLR signaling modifier project, primary screen (AID 602276;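 active = inhibition at or above 50% at 10 µM; inactive = inhibition below 50%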;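 note: firefly luciferase from ISG56 promoter only with Renilla not read in this screen; 0% = Sendai virus plus DMSO and 100% = medium plus DMSO without virus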); conditions: HEK293 RL24 IRF3 luciferase reporter, at 10 µM, stronger effect = higher value
# [8] = TLR3 IRF3 reporter activation blockers – cell-based, poly I:C stimulus, luciferase, 10K MLSCN set, primary screen (AID 602277;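 active = inhibition of the reporter signal at or above 50%; inactive = inhibition below 50%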); conditions: HEK293-TLR3 RL24 IRF3 luciferase reporter, at 10 µM, stronger effect = higher value
# Alpha-2C adrenergic receptor (Homo sapiens), sequence (P18825 whole entry, looked up): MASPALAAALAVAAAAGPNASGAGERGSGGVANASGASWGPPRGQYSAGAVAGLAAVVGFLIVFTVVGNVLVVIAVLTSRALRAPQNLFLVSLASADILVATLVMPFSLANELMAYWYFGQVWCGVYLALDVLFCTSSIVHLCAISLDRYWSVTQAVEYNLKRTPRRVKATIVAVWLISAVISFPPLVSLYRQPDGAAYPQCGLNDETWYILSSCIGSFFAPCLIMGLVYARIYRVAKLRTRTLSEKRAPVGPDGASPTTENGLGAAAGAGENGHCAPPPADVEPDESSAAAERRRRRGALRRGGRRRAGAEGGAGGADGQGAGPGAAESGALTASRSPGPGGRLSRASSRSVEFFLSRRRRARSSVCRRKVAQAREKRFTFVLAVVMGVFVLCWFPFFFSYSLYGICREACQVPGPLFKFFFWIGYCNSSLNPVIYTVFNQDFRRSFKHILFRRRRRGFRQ
# Voltage-gated potassium channel subunit beta-2 (Rattus norvegicus), sequence (P62483 whole entry, looked up): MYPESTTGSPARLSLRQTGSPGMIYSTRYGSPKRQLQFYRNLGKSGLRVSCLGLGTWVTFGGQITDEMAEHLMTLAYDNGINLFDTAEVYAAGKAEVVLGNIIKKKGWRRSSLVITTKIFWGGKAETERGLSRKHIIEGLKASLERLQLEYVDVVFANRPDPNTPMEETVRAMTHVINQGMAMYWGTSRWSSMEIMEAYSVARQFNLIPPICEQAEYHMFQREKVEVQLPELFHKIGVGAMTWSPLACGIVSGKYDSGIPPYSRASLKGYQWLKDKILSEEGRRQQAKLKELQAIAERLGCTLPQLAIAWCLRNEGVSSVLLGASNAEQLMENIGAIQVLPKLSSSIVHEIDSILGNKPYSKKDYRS
SMILES,cell count [1],inhibition [1],inhibition of aggregation [2],nuclei count [2] [%],inhibition [3],nuclei count [3] [%],fluorescence slope [4],NADPH fluorescence slope [5],slope [6],inhibition [7],inhibition [8]
Cc1ccccc1N(C)S(=O)(=O)c1ccc2[nH]cc(C(=O)NCC3CCCO3)c(=O)c2c1 (stereo not drawn),523,-20.4% (inactive),17.8% (inactive),55,-52.3% (inactive),104,-0.404 (inactive),-4.2e-05 (inactive),0.00343 (inactive),-1.58% (inactive),14.4% (inactive)
CC1Cc2nc(SCC(=O)Nc3ccccc3F)n(C)c(=O)c2S1 (stereo not drawn),385,4.4% (inactive),-9.2% (inactive),98.4,-15% (inactive),113,-0.505 (inactive),-2.1e-05 (inactive),0.00529 (inactive),10.7% (inactive),3.28% (inactive)
CCOc1ccccc1-c1nc(-c2ccc(C)nc2OC)no1,404,4.8% (inactive),-2% (inactive),82.1,1.8% (inactive),96.3,-0.552 (inactive),1.8e-05 (inactive),0.00778 (inactive),-91.4% (inactive),-227% (inactive)
Cc1[nH]c2ccccc2c1Cc1nnc(SCC(=O)NCc2ccco2)o1,428,-7.7% (inactive),12.9% (inactive),83.4,-24.9% (inactive),87,-0.436 (inactive),1.9e-05 (inactive),0.0061 (inactive),-11.7% (inactive),-28.3% (inactive)
S=c1[nH]nc(-c2ccccc2)n1C1C=CCCC1 (stereo not drawn),240,0.4% (inactive),14.7% (inactive),94,-329% (inactive),146,-0.465 (inactive),-1.5e-05 (inactive),0.00318 (inactive),4.48% (inactive),35.6% (inactive)
c1cc2c(cc1Cn1cnnn1)OCO2,599,2.1% (inactive),-6.5% (inactive),107,26.6% (inactive),87.2,-0.492 (inactive),-6.9e-05 (inactive),0.00714 (inactive),13.3% (inactive),22.4% (inactive)
CCc1nc(N)c(C#N)c(-c2ccncc2)c1C,598,6.3% (inactive),-19.7% (inactive),100,-24.5% (inactive),106,-0.605 (inactive),-3.1e-05 (inactive),0.00327 (inactive),9.38% (inactive),19.4% (inactive)
COc1ccc(C2c3c(oc4ccccc4c3=O)C(=O)N2c2ccc(C)cn2)cc1OC (stereo not drawn),865,0% (inactive),-13.4% (inactive),75,-34.6% (inactive),103,-0.605 (inactive),6.8e-06 (inactive),0.00601 (inactive),-0.686% (inactive),-4.49% (inactive)
CCc1nnc2c3cnn(-c4ccccc4)c3ncn12,402,-2.9% (inactive),-11.8% (inactive),103,-25.5% (inactive),125,-0.616 (inactive),7.6e-06 (inactive),0.00633 (inactive),-19% (inactive),-77% (inactive)
COC(=O)[C@H](C)NC(=O)NCc1ccc(F)cc1,589,-23.8% (inactive),24.3% (inactive),100,-131% (inactive),96.1,-0.622 (inactive),-1.3e-05 (inactive),0.00843 (inactive),6.37% (inactive),-35.7% (inactive)
CCN(CC(=O)Nc1ccc(S(N)(=O)=O)cc1)S(=O)(=O)c1cc(C)ccc1OC,432,-0.3% (inactive),-6.5% (inactive),118,-51.7% (inactive),132,-0.425 (inactive),-4.7e-05 (inactive),0.0034 (inactive),-18.9% (inactive),19.6% (inactive)
O=C(CSc1nnnn1-c1ccccc1)c1cc2ccccc2oc1=O,788,-8.3% (inactive),-9.6% (inactive),124,-39.8% (inactive),117,-0.647 (inactive),-1.4e-05 (inactive),0.00672 (inactive),1.78% (inactive),-14.1% (inactive)
O=C(Nc1ccc2c(c1)OCO2)OCc1ccccc1,449,1.6% (inactive),-6% (inactive),101,8.4% (inactive),101,-0.439 (inactive),-5.5e-05 (inactive),0.0049 (inactive),-47.7% (inactive),-107% (inactive)
CC1=C(C(N)=O)C(c2cccnc2)n2nc(SCc3ccccc3Cl)nc2N1 (stereo not drawn),533,-21.6% (inactive),-13.4% (inactive),104,-130% (inactive),107,-0.463 (inactive),-5.4e-05 (inactive),0.00786 (inactive),-20.3% (inactive),19.5% (inactive)
CCCC(=O)N1CC(=O)Nc2ccc(C)cc2C1c1ccc(F)cc1 (stereo not drawn),698,-9.1% (inactive),7.9% (inactive),103,-21.3% (inactive),111,-0.513 (inactive),-3e-05 (inactive),0.00518 (inactive),3.95% (inactive),24.9% (inactive)
COC(=O)c1cnc2c(C(F)(F)F)cccc2c1OC,595,-8.5% (inactive),-5% (inactive),61.8,-64.2% (inactive),84.8,-0.605 (inactive),6.9e-06 (inactive),0.0043 (inactive),9.38% (inactive),10.1% (inactive)
Cc1cc(NC(=O)COc2cccc(C)c2C)no1,684,6.5% (inactive),-9.8% (inactive),104,-16.6% (inactive),121,-0.549 (inactive),-2.5e-05 (inactive),0.00696 (inactive),-0.401% (inactive),0.183% (inactive)
CC1(C)COCN1S(=O)(=O)c1ccc(C(=O)Nc2nnc(-c3ccc(Cl)s3)o2)cc1,440,10.8% (inactive),-2.8% (inactive),98.3,-26.4% (inactive),93.8,-0.545 (inactive),1.8e-05 (inactive),0.00616 (inactive),49.1% (inactive),36.9% (inactive)
N#Cc1cc2ccc(N3CCOCC3)cc2cc1C#N,421,-6.5% (inactive),9.5% (inactive),76.5,-341% (inactive),103,-0.0128 (active),1.2e-05 (inactive),0.00303 (inactive),7.25% (inactive),26.1% (inactive)
O=C(c1cccc(C(=O)N2CCN(c3ccccc3)CC2)c1)N1CCN(c2ccccc2)CC1,667,-2.6% (inactive),1.8% (inactive),98.6,-86.1% (inactive),112,-0.456 (inactive),3e-05 (inactive),0.00517 (inactive),4.89% (inactive),-1.16% (inactive)
Cc1cccc(N2C(=O)CC(N(C(=O)c3ccco3)c3cccc(C)c3)C2=O)c1 (stereo not drawn),641,-9.3% (inactive),-5.2% (inactive),99,-156% (inactive),102,-0.504 (inactive),-5.1e-05 (inactive),0.00488 (inactive),13.6% (inactive),19% (inactive)
CCOC(=O)c1cc2c(=O)n3cccc(C)c3nc2n(CCOC)c1=NC(=O)c1ccncc1,397,-0.2% (inactive),-15.8% (inactive),100,-4.6% (inactive),96.5,-0.346 (inactive),-4.3e-05 (inactive),0.00713 (inactive),16.8% (inactive),12.5% (inactive)
Cc1cc2oc(=O)cc(C)c2c(=O)o1,411,-15.8% (inactive),-0.8% (inactive),105,-2.6% (inactive),115,-0.391 (inactive),3.6e-05 (inactive),0.00528 (inactive),-5.14% (inactive),-17.4% (inactive)
Oc1ccccc1-c1cc(C(F)(F)C(F)F)[nH]n1,337,-1% (inactive),1.9% (inactive),105,46.4% (inactive),106,-0.332 (inactive),-2e-05 (inactive),0.00606 (inactive),-13.1% (inactive),-54.6% (inactive)
COc1ccccc1Nc1ccc(C(=O)NC2CCCCC2)cn1,406,1% (inactive),1.1% (inactive),108,-13.6% (inactive),110,-0.39 (inactive),-5.7e-05 (inactive),0.00711 (inactive),-10.5% (inactive),-22.4% (inactive)
COc1cc(C2NC(=O)NC(C)=C2C(=O)OCC2CCCO2)ccc1O (stereo not drawn),401,1.8% (inactive),-5.3% (inactive),112,-105% (inactive),114,-0.489 (inactive),-3.4e-05 (inactive),0.00604 (inactive),1.44% (inactive),24.7% (inactive)
CCOc1ccc(-c2nc(N)ncc2-c2ccccc2)c(O)c1,399,2% (inactive),-4.3% (inactive),114,-32.6% (inactive),67.7,-0.581 (inactive),-3.6e-05 (inactive),0.00545 (inactive),-1.82% (inactive),-1.28% (inactive)
CCOCC(=O)Nc1c(C(=O)Nc2ccc(OC)cc2OC)oc2ccccc12,543,-4.1% (inactive),19.2% (inactive),93.9,52.4% (inactive),57.7,-0.19 (inactive),-9.5e-06 (inactive),0.00574 (inactive),-20.7% (inactive),-15.2% (inactive)
